Rows were chosen to be rich in hits. Some 12% of all compounds tested hit in one or more screens of this group.
AmpC inh detg: AmpC beta-lactamase inhibition with detergent present. AmpC hydrolysis of nitrocefin, absorbance 480 nm, 0.01% Triton. Potency, µM (top dose mostly 114 µM), inactives show at the highest dose activity change, negative = inhibition, usual class: inhibitors. actives 0.041% (n = 370,000). AID 485294;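 note: 0% = no-compound wells and -100% = no-enzyme wells; nearly all actives have a fitted effect of over 25% in size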
Target sequence (P00811 whole entry, looked up): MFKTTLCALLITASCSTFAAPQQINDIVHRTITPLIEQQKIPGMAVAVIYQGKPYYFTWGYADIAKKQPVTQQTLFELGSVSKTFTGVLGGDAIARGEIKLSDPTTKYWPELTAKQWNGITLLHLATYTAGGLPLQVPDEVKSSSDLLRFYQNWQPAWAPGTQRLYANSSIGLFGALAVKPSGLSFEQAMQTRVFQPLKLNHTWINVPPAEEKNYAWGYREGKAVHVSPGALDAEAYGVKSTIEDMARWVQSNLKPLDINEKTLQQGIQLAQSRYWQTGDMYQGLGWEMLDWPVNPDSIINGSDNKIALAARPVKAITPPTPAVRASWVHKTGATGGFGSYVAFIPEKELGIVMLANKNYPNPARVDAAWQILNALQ
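AmpC (5.3 nM in the dispensed reagent) in 20 mM phosphate pH 7.0 with 0.01% (detergent screen) or 0.0001% Triton X-100 was preincubated with compounds for 15 min at room temperature. Nitrocefin was then added from an 800 uM solution, and hydrolysis was followed at 480 nm.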
AmpC inh no detg: blocks E. coli AmpC beta-lactamase in detergent-free assay | P00811 | AmpC nitrocefin hydrolysis, absorbance 480 nm, 0.0001% Triton | Potency, µM (titrated, usually from 57.1 µM), inactives show at the top dose activity change, negative = inhibition, hits mostly inhibitors | actives 0.52% (n = 330,000);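 note: plate controls were no compound for no effect and no enzyme for full effect; nearly all actives have a fitted effect of over 20% in size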
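AmpC (5.3 nM in the dispensed reagent) in 20 mM phosphate pH 7.0 with 0.01% (detergent screen) or 0.0001% Triton X-100 was preincubated with compounds for 15 min at room temperature. Nitrocefin was then added from an 800 uM solution, and hydrolysis was followed at 480 nm.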
SARS PLpro yeast: SARS-CoV PLP inhibition in yeast | Potency, µM (titrated, usually from 32.9 µM), inactives show top-dose activity, positive = growth rescue, actives largely listed as activators | actives 0.19% (n = 330,000) | S. cerevisiae expressing SARS-CoV PLpro, growth rescue; calls by dose curve; note: 0% is about no effect; nearly all actives have a fitted effect of over 55% in size
Sm TGR inh: inhibitors of Schistosoma mansoni thioredoxin glutathione reductase; actives 3% (n = 360,000); purified TGR, DTNB reduction, TNB absorbance 405 nm; Potency, µM (titrated, usually from 114 µM), for the others: at the highest dose activity change, negative = inhibition, most hits filed as inhibitors; AID 485364; Q962Y6; note: % is set by controls: 0 for no effect and ±100 for the full control effect; nearly all actives have a fitted effect of over 60% in size
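Kinetic colorimetric format: TGR-catalysed, NADPH-driven DTNB reduction monitored via TNB absorbance. Enzyme dispensed at 20 nM; compound exposure 15 min at room temperature before reaction start.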
Pf growth 96h: P. falciparum growth inhibition at 96 hour, primary screen for plastid delayed-death inhibitors; P. falciparum luciferase reporter growth, 96 h; Potency, µM (doses to about 28.7 µM), for the others: top-dose activity change, negative = inhibition, usual class: inhibitors; actives 6.9% (n = 320,000); note: % is set by controls: 0 for no effect and ±100 for the full control effect
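Erythrocytes infected with luciferase-expressing P. falciparum were dispensed at 2% hematocrit and 0.05% parasitemia (final), then incubated with compounds 96 hours at 37 C in 5% CO2. Luminescence after detection reagent addition reported growth.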
Pf growth 48h: P. falciparum growth inhibition at 48 hours (one generation); AID 504832; P. falciparum luciferase growth in erythrocytes, 48 h; actives 5.9% (n = 310,000); Potency, µM (highest dose often 28.7 µM), inactives show top-dose activity change, negative = inhibition, usual class: inhibitors; note: % is set by controls: 0 for no effect and ±100 for the full control effect
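Luminescence readout; reporter = integrated firefly luciferase in P. falciparum. RBC culture at 2% hematocrit, 0.1% parasitemia final, 37 C/5% CO2; decreased signal taken as growth inhibition.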
Starred values were filed as active, the others as inactive; ? = inconclusive; · = not tested or not shown; [ ] = another dose, or the depositor's remark. Unless noted, calls come from the whole dose curve; as a rule, active = well fitted curve in the direction sought with a large enough effect; inconclusive = small, poorly fitted or top-dose-only effect, or another doubt; inactive = no such curve, though single readings can be large; an effect the other way counts as inactive or inconclusive. Potency is the fitted concentration of half-maximal effect.

SMILES | AmpC inh detg | AmpC inh no detg | SARS PLpro yeast | Sm TGR inh | Pf growth 96h | Pf growth 48h
COc1ccc(CN2CC(=O)N3[C@H]4c5ccccc5OC[C@@H]4[C@H](c4ccccc4)[C@]3(C)C2=O)cc1 | -1.3% | 61.2% | -0.2% | -1.0% | ? | 9.28µM*
O=c1oc(-c2ccccc2NS(=O)(=O)c2ccc3ccccc3c2)nc2ccccc12 | ? | -25.3% | -7.3% | -1.5% | 10.4µM* | 4.9%
COc1ccc(C(=O)N/N=C2\CCc3ccccc32)cc1OC | 2.1% | -8.8% | -2.0% | -3.1% | -12.5% | -10.3%
O=C(Nc1ccc(C(=O)O)cc1)Nc1ccc([N+](=O)[O-])cc1 | -11.0% | -21.3% | 3.2% | 4.7% | 8.4% | -0.6%
Cn1c(C(=O)O)c(C=O)c2ccccc21 | 6.0% | -21.8% | -0.5% | 21.1% | 10.4µM* | 5.4%
CCc1c(C(=O)Nc2ccncc2)csc1C | 0.7% | -11.1% | -4.7% | -22.5% | ? | 8.28µM*
COCc1cc(=O)n2[nH]c(-c3ccsc3-n3c(C)ccc3C)cc2n1 | -3.9% | 2.5% | 5.1% | ? | -5.9% | ·
O=C(O)c1ccc2c(c1)C(=O)N([C@H](Cc1ccc(Cl)cc1)C(=O)O)C2=O | ? | -8.3% | 1.6% | 1.2% | 0.4% | ?
OC(C[n+]1ccccc1)c1ccccc1 (stereo not drawn) | ? | -11.2% | 1.6% | 4.9% | 0.657µM* | ?
C=CC(=O)N(CCC)C(c1ccccc1)c1ccccc1OC (stereo not drawn) | ? | 47.6% | -3.6% | 5.2% | ? | 13.1µM*
CCOc1ccccc1-n1c(SCC(=O)N(C(C)C)C(C)C)nnc1-c1cccnc1 | -0.3% | 51.5% | -2.4% | 1.1% | · | -26.6%
CN1C(=O)N(C)C(=O)C2(Cc3cc(NC(=O)c4ccc(F)cc4)ccc3N3CCCC32)C1=O (stereo not drawn) | -2.4% | 136.1% | -0.3% | 39.8µM* | 14.7µM* | ?
CCN1C(=O)[C@H]2[C@@H](c3ccc(-c4ccc(F)cc4)c(OC)c3)N[C@@](CC(C)C)(C(=O)OC)[C@H]2C1=O | -1.9% | 143.8% | -1.9% | 39.8µM* | 2.62µM* | 2.33µM*
Cc1cc(C)nc(N2CCCC(C(=O)Nc3ccc4nc(C)c(C)nc4c3)C2)n1 (stereo not drawn) | -4.3% | 7.9% | -9.1% | 0.0% | · | 11.7µM*
COc1ccc(C(=O)CN2CCN(S(=O)(=O)c3ccc(F)cc3)CC2)cc1 | -1.4% | · | · | -29.3% | · | ·
C=CC[C@@H](CC(=O)OC(C)(C)C)C(=O)OC[C@H]1CCCN1C(=O)[C@@H](CC=C)CC(=O)NCCO | · | 210.3% | -5.5% | · | · | ·
Cc1cc(C)cc(NC(=O)c2sc3nc[nH]c(=O)c3c2C)c1 | 5.1% | · | · | 9.8% | · | ·
COc1ccc(-c2cc(-c3ccc(Cl)cc3)n[nH]2)c(O)c1 | -1.4% | -39.0% | -1.7% | -6.3% | 18.3% | ?
C/C(Cl)=C\Cn1c(NCCc2ccccc2)nc2c1c(=O)n(C)c(=O)n2C | -10.3% | -2.8% | 1.8% | -7.1% | 40.1% | 9.28µM*
COc1ccccc1NC(=O)c1ccc[n+]([O-])c1 | ? | 40.6% | 1.2% | 1.9% | ? | 36.8%
Cc1cc(/C=C(\C#N)C(=O)Nc2ccccc2)c(C)n1-c1ccc2c(c1)OCO2 | ? | ? | -0.5% | 4.9% | ? | 11.7µM*
O=[N+]([O-])c1cc(-c2nc(-c3ccncc3)no2)cc([N+](=O)[O-])c1 | -13.1% | -1.7% | -30.9% | -3.1% | 1.85µM* | ?
CC(C)(C)OC(=O)CNC(=O)c1nc[nH]c1C(=O)NCc1ccc(CNC(=O)OC(C)(C)C)cc1 | -12.6% | 105.1% | 3.9% | 1.4% | 80.9% | ?
CC(C)COC(=O)CCn1[nH]c(=O)c2ccccc2c1=O | ? | -20.2% | -0.2% | 10.9%[11.4 µM] | 11.6% | ·
CCN(CC)C(=O)CSc1nc2cc(OC)c(OC)cc2c(=O)n1Cc1ccc(Cl)cc1 | -0.3% | 41.5% | -5.5% | -3.0% | ? | 11.7µM*

Source: PubChem BioAssay (National Center for Advancing Translational Sciences (NCATS))
